Bioassay records from PubChem.
This is a sample that favours compounds with a hit; in the whole collection about 4.7% have one here.
SUMO HTRF inh: blocks human SUMOylation mediated by UBC9; P63279; HTRF SUMOylation assay, SAE1/SAE2 + UBC9, in vitro; inhibition, % at 35 µM; 290,000 tested, 0.36% active; in the data active = inhibition above about 50%, passing the limit was not always enough; inconclusive = no clear call, values can overlap the other calls
Target sequence (P63279 whole entry, looked up): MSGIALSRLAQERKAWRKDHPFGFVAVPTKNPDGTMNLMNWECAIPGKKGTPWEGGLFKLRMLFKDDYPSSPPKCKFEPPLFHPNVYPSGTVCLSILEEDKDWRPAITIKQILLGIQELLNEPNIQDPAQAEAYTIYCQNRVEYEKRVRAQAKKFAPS
Efflux pump mplx: blocks antifungal efflux pumps in multiplex yeast assay. S. cerevisiae Candida pump triplex, Nile Red efflux. 330,000 tested, 0.44% active. inhibition, % at 10 µM;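 active = plate passing quality check with inhibition over a set limit, or well fluorescence over plate mean plus 4 SD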;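 also: Nile Red retained in pooled yeast measured as flow cytometry median fluorescence; 0% = buffer negative control and 100% = Enniatin B positive control; higher means more Nile Red kept so more efflux inhibition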
ALR H2O2 inh: blocks human ALR sulfhydryl oxidase activity; purified ALR, DTT oxidation, H2O2 HRP-luminol luminescence; 290,000 tested, 3.8% active; inhibition, % (concentration not given with the values); P55789;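 active = mean replicate inhibition above about 79%, with every replicate also reaching it, limit read from the data; inconclusive = only one of the two criteria met; inactive = mean below limit and not every replicate reaching it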
Target sequence (P55789 whole entry, looked up): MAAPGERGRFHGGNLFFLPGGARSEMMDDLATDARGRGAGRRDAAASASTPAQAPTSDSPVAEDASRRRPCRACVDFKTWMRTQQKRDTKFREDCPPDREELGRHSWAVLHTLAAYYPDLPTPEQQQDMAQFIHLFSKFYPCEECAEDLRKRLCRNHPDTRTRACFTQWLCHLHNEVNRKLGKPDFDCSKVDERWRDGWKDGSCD
PABP1 MLLE inh: blocks PAM2 peptide binding to the PABP1 MLLE domain; P11940; GST-MLLE / FITC-PAM2 fluorescence polarization; inhibition, % at 20 µM; 360,000 tested, 0.36% active; AID 588489; in the data active = inhibition above about 35%, passing the limit was not always enough;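 also: plate controls were DMSO wells with GST-MLLE for no effect and wells lacking GST-MLLE protein for full effect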
eIF4H FP inh: inhibitors of RNA binding by human eIF4H; inhibition, % at 35 µM; Q15056; eIF4H fluorescence polarization binding assay; 290,000 tested, 0.94% active;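 also: calls also rest on retests at 20 µM and on dose response follow-up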
PABP FP inh: PABP-poly(A) binding inhibition. P11940. PABP-poly(A) RNA binding, fluorescence polarization. inhibition, % at 35 µM. 290,000 tested, 1% active;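 also: calls also rest on retests at 20 µM and on dose response follow-up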
An asterisk follows results filed as active; i = inactive; ? = inconclusive; / = no result shown; + = active, no number. Unless noted, no rule for the calls is given here.

SMILES	SUMO HTRF inh	Efflux pump mplx	ALR H2O2 inh	PABP1 MLLE inh	eIF4H FP inh	PABP FP inh
Cc1nc(NC(=O)CCc2ccccc2)sc1C	16	0	72	22	-16	-8
CCOC(=O)c1cn(Cc2ccc(C)cc2)c2cc(F)ccc2c1=O	-5	0	-10	-5	-16	7
CC(C)(C)CC(C)(C)c1ccc(O)c(Cc2ccc(Cl)cc2Cl)c1	/	/	/	8	/	/
CCOc1ccccc1NC(=S)N1CCN(c2cccc(OC)c2)CC1	-16	0	98*	-96	-6	8
CCn1c(CSc2nc3ccccc3[nH]2)nc2cc(C(=O)O)ccc21	29	0	58	-34	14	26
CC[n+]1c(/C=C(\C)OC)sc2ccccc21	19	/	/	31	-7	23
O=C(N/N=C(/CC(=O)c1cccs1)C(F)(F)F)c1ccc(O)cc1	-3	0	80*	4	3	6
O=C(c1ccccc1)c1ccc(N2CCN(C(=O)c3ccc(F)cc3F)CC2)c(F)c1	/	/	/	6	/	/
CCCCN1C(=O)/C(=C/C=C2\Oc3ccccc3N2CC)SC1=S	10	/	/	i	?	?
CCCCCCn1c(-c2cccs2)n[nH]c1=S	2	0	34	14	+	55*
COc1cc(C2C(C#N)=C(N)N(c3cccnc3)C3=C2C(=O)CCC3)ccc1O (configuration not stated)	13	0	?	0	51*	70*
C/C(=N\NC(=O)Cc1ccc(F)cc1)c1ccc(O)cc1	18	0	99*	6	-7	-5
Cc1cn(CC(=O)N[C@H](C)c2cccc3ccccc23)c(=O)[nH]c1=O	/	/	/	6	/	/
Cc1cccc(-n2c(-c3ccncc3)n[nH]c2=S)c1C	14	0	/	-11	-3	?
CNc1nc(-c2ccc3c(c2)CCN3C(=O)c2ccccc2F)cs1	-2	/	/	7	-14	4
CSc1nc2ccc3nc(NC(=O)c4ccc(Cl)s4)sc3c2s1	0	0	91*	-4	-10	5
CCN(C(=O)CSc1nc2ccc(C)cc2[nH]1)C1CCS(=O)(=O)C1 (configuration not stated)	/	0	23	2	/	/
O=C(CSc1nc2ccccc2[nH]1)Nc1nc(-c2cccc(Br)c2)cs1	-20	0	34	1	-1	-2
O=C(NOCc1cscn1)Nc1ccccc1	/	/	/	6	/	/
CCOc1ccc(C(Nc2ccc(C)cc2)P2(=O)OCCCO2)cc1 (configuration not stated)	4	0	?	4	4	-8
Cc1cc2c(ncn2Cc2ccccc2)c(NS(C)(=O)=O)c1C	-11	0	/	0	4	10
O=C(CSc1ncccc1-c1nc2ccccc2[nH]1)NCc1ccco1	13	0	-5	-6	12	38
Cc1cccc(NC(=O)C2CCN(S(=O)(=O)c3cccc4cccnc34)CC2)n1	30	0	27	1	-5	-2
O=C(NC1CCCCC1)c1sc(=S)n2c1[nH]c(=O)c1ccccc12	24	0	97*	33	-3	11
CC(C)N(C(=O)CSc1ccc(S(=O)(=O)N2CCCCC2)cn1)c1ccccc1	/	0	/	35	/	/
SMILES	SUMO HTRF inh	Efflux pump mplx	ALR H2O2 inh	PABP1 MLLE inh	eIF4H FP inh	PABP FP inh
CC(=O)Nc1cccc(N=NN2CCCCC2)c1	16	0	88*	0	-3	6
O=C1NCCCc2c1oc1ccc(O)cc21	12	0	99*	5	3	-6
O=C(O)/C=C/c1cn(-c2ccccc2)nc1-c1cc2ccccc2o1	51*	0	3	-24	-10	-1
CN(C)c1ccc(/C=C/C(=O)c2cccnc2)cc1	4	0	99*	-103	?	?
CC[n+]1c(/C=C/Nc2ccccc2)sc2ccccc21	20	0	23	-105	-1	50*
CCOc1ccc(S(=O)(=O)N2CCN(C(=O)c3cccnc3)CC2)cc1	4	0	2	-7	-7	-2
COc1ccc2c(=O)c3c(=O)n(Cc4ccco4)c(-c4ccco4)nc3oc2c1	44	0	-4	8	86*	80*
Cc1ccc2nccc(C(=O)N3CCCC(Nc4ccc(F)cc4)C3)c2c1 (configuration not stated)	-2	0	98*	-13	2	-4
Cc1cc(C)c2nc(-c3ccccn3)cc(C(=O)NCc3ccco3)c2c1	37	0	89*	1	48*	82*
N#Cc1ccccc1NC(=S)NC(=O)c1cccnc1	-2	0	95*	21	-4	-2
COc1cccc(NC(=O)CSc2nc3ccccc3c(=O)n2C)c1	19	0	-12	5	1	-7
Nc1nc(N)nc(-c2cc(O)ccc2O)n1	/	0	91*	-1	/	/
CN1C(=O)NC(c2cccc([N+](=O)[O-])c2)C2=C1CCCC2=O (configuration not stated)	-3	0	-33	-2	-9	2
CC(C)Cn1c(=S)[nH]c2ccccc2c1=O	9	0	0	-58	-13	-12
c1ccc(NNC2=NCCS2)cc1	9	0	91*	9	-7	13
CCCc1nc(SCC(=O)Nc2cc(C)on2)c2ccccc2n1	5	0	-12	25	5	-10
O=C(Nc1cc2c(oc1=O)CCCC2=O)c1ccc(Cl)cc1	19	0	-10	0	74*	50*
Cc1ccc(Nc2nnns2)cc1C	0	0	87*	33	-3	3
O=C(Nc1ccccc1C(=O)Nc1ccccc1C(=O)O)c1ccccc1	23	0	97*	7	3	19
CCN(CC)C(=O)CCSc1nnc(-c2ccco2)o1	0	0	2	-8	-7	6
O=C(NCC(c1cccs1)N1CCOCC1)c1cc2ccccc2oc1=O (configuration not stated)	/	0	/	7	/	/
COc1cc(C2C(C#N)=C(N)N(c3ccc(F)cc3)C3=C2S(=O)(=O)CC3)ccc1O (configuration not stated)	9	0	88*	-73	9	-19
c1cn2c(NC3CCCCC3)c(-c3ccc(SC4CCCCC4)cc3)nc2cn1	/	0	/	-38	/	/
Cc1cccc(N/N=C/c2ccncc2)c1	9	0	99*	2	-6	10
CCN(CC)CCn1c2c(c(SCC(=O)Nc3nccs3)nc1=O)CCCC2	/	0	98*	17	/	/
